Several values for one entry are separate records, joined by “and”; a condition that tells them apart may be missing. Equal entries are not always repeated. Compounds without any hit were thinned out: in the full panel of roughly 79,000, 15% have a hit. Rule as the data show it: active = growth inhibition above about 70%; inactive = the rest.
Assays:
[1] = NCI Yeast Anticancer Drug Screen. Data for the rad50 strain (AID 155);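 also: 0% = growth of vehicle-only cultures of the same strain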; conditions: S. cerevisiae rad50 strain growth inhibition, stronger effect = higher value; at 50.0 µM unless noted
Procedure, shortened: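 Readout: growth inhibition relative to vehicle-treated cultures. Compound exposure was carried out in a genetically defined yeast strain deficient in DNA damage repair.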

[2] = NCI Yeast Anticancer Drug Screen. Data for the mec2-1 strain (AID 157); conditions: S. cerevisiae mec2-1 strain, stronger effect = higher value; at 50.0 µM unless noted
Procedure, shortened: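 Strain: mec2-1 (DNA repair/cell cycle alteration). Compound exposure, then growth measured; inhibition expressed relative to vehicle.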

[3] = NCI Yeast Anticancer Drug Screen. Data for the sgs1 mgt1 strain (AID 161);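 also: 0% = growth of cultures given vehicle only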; conditions: S. cerevisiae sgs1 mgt1 strain, stronger effect = higher value; at 50.0 µM unless noted
Procedure, shortened: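 Genetically altered yeast, compound exposure, growth inhibition relative to vehicle.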

[4] = NCI Yeast Anticancer Drug Screen. Data for the cln2 rad14 strain (AID 165);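 also: 0% = growth equal to vehicle treated cultures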; conditions: S. cerevisiae cln2 rad14 strain, stronger effect = higher value; at 50.0 µM unless noted
Procedure, shortened: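 Compounds are applied to the cln2 rad14 yeast strain, and growth is then compared with that of vehicle-treated cultures to give inhibition.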

[5] = NCI Yeast Anticancer Drug Screen. Data for the bub3 strain (AID 167); conditions: S. cerevisiae bub3 mutant strain, stronger effect = higher value; at 50.0 µM unless noted
Procedure, shortened: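 Readout: yeast growth inhibition, expressed relative to vehicle-only wells. The test organism is a mutant strain from a panel with lesions in DNA repair or checkpoint genes.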

[6] = NCI Yeast Anticancer Drug Screen. Data for the mlh1 rad18 strain (AID 175); conditions: S. cerevisiae mlh1 rad18 strain growth inhibition, stronger effect = higher value; at 50.0 µM unless noted
Procedure, shortened: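 Read-out is yeast growth inhibition, calculated against vehicle-only controls. The compound was applied to a strain engineered with DNA damage repair alterations.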

Measured: growth inhibition

Cc1ccc([N+](=O)[O-])cc1NS(=O)(=O)c1cc(Cl)c(Cl)cc1Cl
inactive: [1] 19.8% | [2] 36.6% | [3] 49.2% | [4] -8.5% | [5] 1.2% | [6] 61.2%

CCCCC(Sc1nn(C2OC(COC(=O)c3ccccc3)C(OC(=O)c3ccccc3)C2OC(=O)c2ccccc2)c(=O)[nH]c1=O)C(=O)OCC (centres undefined)
inactive: [1] -1.45% | [2] -10.6% | [3] -21.4% | [4] -33.4% | [5] -4.7% | [6] 7.45%

Oc1ccccc1/C=N/N1C(=S)N(C23CC4CC(CC(C4)C2)C3)C(=Nc2ccccc2)C1=Nc1ccccc1
inactive: [1] -8.55% | [2] -16.2% | [3] -23.2% | [4] 2.35% | [5] -3% | [6] -14.3%

CC1(C)OC2COC(OCc3ccccc3)C(OCc3ccccc3)C2O1 (centres undefined)
inactive: [1] 17.4% | [2] 8.1% | [3] 26.8% | [4] 7.35% | [5] -8.7% | [6] 19%

CC12Nc3ccccc3N1C(=O)c1ccccc12 (centres undefined)
inactive: [1] 15.7% | [2] 6.15% | [3] -34.8% | [4] 1.95% | [5] -1% | [6] -0.5%

COc1ccc(C2OC3=C(Nc4cc(C)c(C)cc4N3)C2=O)cc1 (centres undefined)
inactive: [1] 11.2% | [2] -8.05% | [3] 2.05% | [4] -1.35% | [5] -22.3% | [6] 13.8%

O=C1C2=C(C(=O)C3=C1C1CCC3C1)C1CCC2C1
inactive: [1] 4.1% | [2] -34.1% | [3] -11.7% | [5] -5.25% | [6] 0.7%

Cn1cnc([N+](=O)[O-])c1Sc1nc2cc(Cl)c(F)cc2[nH]1
inactive: [1] -35.6% | [2] -27.9% | [3] -31.9% | [5] -25.1% | [6] -29.4%

O=[N+]([O-])c1ccc(S/N=C\c2ccccc2)c([N+](=O)[O-])c1
inactive: [1] -9.95% | [2] 13.7% | [3] 0.25% | [5] 7.2% | [6] 8.55%

CC1=NN(C(=O)Cc2ccccc2)C(=O)/C1=C\C=C\c1ccccc1
inactive: [1] 11.3% | [2] -28.2% | [3] -20.6% | [5] -15.2% | [6] -7.85%

S=C(S)Nc1cccc2ccccc12
inactive: [1] -14.4% and 11.2% | [2] -13.9% and -10.2% | [6] -16.2% and 14.3%

NC(=S)N/N=C1\CCCc2ccccc21
inactive: [1] 60.8% | [2] 21.2% | [3] 42.3% | [5] 7.15% | [6] 52.8%

CCOC(=O)C(C)NC(=O)NC12CC3CC(CC(F)(C3)C1)C2 (centres undefined)
inactive: [1] 31.3% | [2] 10.6% | [3] 3.1% | [5] 8.45% | [6] -0.2%

O=C(O)CCNCCC(=O)O
inactive: [1] 8.45% | [2] -6.75% | [3] 3.6% | [5] 5.05% | [6] 9.7%

COCCN(CCOC)C(=O)Nc1ccc(Cl)cc1
inactive: [1] 4.6% | [2] 5.5% | [3] 10.4% | [5] 0.8% | [6] 9.75%

NC(N)=NS(=O)(=O)c1ccc(N=NC2=C(O)C(c3ccccc3)N(c3ccccc3)C2=O)cc1 (centres undefined)
inactive: [1] 6.35% | [2] 22.1% | [3] 35.5% | [5] 0.45% | [6] 33%

[Cu+2].[NH-]CC(=O)NC(Cc1ccccc1)C(=O)O.[NH-]CC(=O)NC(Cc1ccccc1)C(=O)O (centres undefined)
inactive: [1] 30.9% | [2] 2.4% | [3] 10.6% | [5] 0.9% | [6] 10.6%

O=S1(=O)C(c2ccccc2)=C1c1ccccc1
inactive: [1] -6.95% | [2] 6.55% | [3] 8.6% | [5] -11.7% | [6] 17.6%

CC(C)(Nc1ccccc1)C(=O)OC(C)(C)C(=O)Nc1ccccc1
inactive: [1] -7% | [2] -25.5% | [3] -12.4% | [5] -6.45% | [6] -7.4%

O=c1c2cc(Cl)ccc2c2ccc(Cl)cc2c(=O)n1-c1ccc2c(c1)Cc1ccccc1-2
inactive: [1] 1.65% | [2] -0.2% | [3] -1.7% | [5] 8.8% | [6] -3.4%

CC12CC(=O)OC1(C)C1CCC2C1 (centres undefined)
inactive: [1] 9.25% | [2] 10.3% | [3] -5.25% | [5] -10.2% | [6] 9.05%

O=C(O)c1ccc(/C=N/N=C2c3ccccc3-c3ccccc32)cc1
inactive: [1] 66.6% | [2] 35.5% | [3] 41% | [5] -4.5% | [6] 64.2%
